Results filed as inconclusive are left out. Activity calls are given as the source filed them. The calls were made as follows: active = hit-call score of the fitted dose curve at least 0.9, where 1 is the maximum; inconclusive = response in the unintended direction; inactive = score below 0.9.
The compounds below were run against rat Histamine Receptor (H3), Hrh3 (gene 85268) (UniProt Q9QYN8) (assay: NVS_GPCR_rH3: NovaScreen (NVS) G Protein-Coupled Receptor Assay for rat Histamine Receptor (H3) (AID 2283303)).
Protocol: NVS_GPCR_rH3 is a biochemical, single-readout assay that uses extracted gene-proteins from Rat forebrain membranes in a tissue-based cell-free assay. Measurements were taken 1 hour after chemical dosing in a 48-well plate.NVS_GPCR_rH3 is one of one assay component(s) measured or calculated from the NVS_GPCR_rH3 assay. It is designed to make measurements of radioligand binding, a form of binding reporter, as detected with scintillation counting signals by Filter-based radiodetection technology.Data from the assay component NVS_GPCR_rH3 was analyzed into 1 assay endpoint. This assay endpoint, NVS_GPCR_rH3, was analyzed in the positive analysis fitting direction relative to DMSO as the negative control and baseline of activity. Using a type of binding reporter, loss-of-signal activity can be used to understand changes in the binding as they relate to the gene Hrh3. Furthermore, this assay endpoint can be referred to as a primary readout, because the performed assay has only produced 1 assay endpoint. To generalize the intended target to other relatable targets, this assay endpoint is annotated to the gpcr intended target family, where the subfamily is rhodopsin-like receptor.
Binding assays used specific radioligands (tritiated, iodinated) with non-radioactive competitive displacement ligands in agonist or antagonist protocols (as indicated) and various reference compounds and inhibitors to titrate specific binding to receptors and transporters. Most enzyme assays (CYPs, kinases, phosphatases, proteases, HDACs) used recombinant protein and specific substrates (fluorescence mostly, some colorimetric and radioactive) and inhibitors, followed by a biochemical separation of substrate and product. All assays for the biochemical HTS were initially run in duplicate at a single concentration (10 uM for CYP450 assays and 25 uM for all others). Assay-chemical combinations meeting a pre-defined threshold (e.g., 30% inhibition and other criteria defined below) were then run in singleton concentration-response format with maximum concentration of 20 uM for CYPs and 50 uM for all others. Each assay was run with positive and negative controls, and concurrent controls on every plate. The follow-up (secondary) screen tested active chemical-pairs in concentration series, as well as a few additional assays not tested in the primary screen, some selected negative inactives, and several cases re-run in the concentration series for confirmatory purposes.

Sequence of rat Histamine Receptor (H3), Hrh3 (gene 85268) (Q9QYN8 whole entry, looked up): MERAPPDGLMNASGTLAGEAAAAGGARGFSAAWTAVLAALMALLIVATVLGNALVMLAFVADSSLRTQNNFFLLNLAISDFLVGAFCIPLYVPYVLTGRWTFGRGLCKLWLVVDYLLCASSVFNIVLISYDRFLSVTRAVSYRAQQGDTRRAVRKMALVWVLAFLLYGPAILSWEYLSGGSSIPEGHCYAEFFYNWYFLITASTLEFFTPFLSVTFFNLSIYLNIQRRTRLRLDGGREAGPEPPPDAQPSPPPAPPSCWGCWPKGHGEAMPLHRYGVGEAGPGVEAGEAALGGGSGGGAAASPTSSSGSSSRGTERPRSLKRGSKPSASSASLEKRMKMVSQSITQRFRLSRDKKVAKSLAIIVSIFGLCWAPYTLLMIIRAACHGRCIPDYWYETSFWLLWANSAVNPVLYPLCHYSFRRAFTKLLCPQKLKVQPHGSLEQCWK

AC50, active:
CN(C)c1ccc(N=NS(=O)(=O)O)cc1 14.6 µM
CCOC(=O)c1ccc(C2CCC(NC[C@H](O)COc3ccc(O)c(NS(C)(=O)=O)c3)CC2)cc1 (stereo not given in full) 23.4 µM
COc1cccc(-c2ccc(/C=C\CN3CCCCCC3)cc2Cl)c1 10.1 µM
Nc1ccc(Nc2ccccc2)cc1 16.9 µM
CC[C@H]1CC[C@H](NCc2cc3c(cc2OC)[C@H]2C[C@H]2C(=O)N3C)[C@H](c2ccccc2)N1 15 µM
COCCOc1cc2cc(C(=O)NC3CCN(C(C)C)CC3)n(CC(=O)Nc3ccc(Cl)cn3)c2cn1 12.6 µM
CCN(C(=O)c1cc(C)cc(OC[C@H](C)Nc2ccncc2)c1)C(C)C 2.93 µM
CCCN(C1CCN(C(=O)C2CCNCC2)CC1)[C@@H]1CCc2ccc(OC)cc2C1 0.914 µM
CNS(=O)(=O)c1cc(C(=O)N2CCC(CCN3C4CCC3CC(n3c(C)nc5ccccc53)C4)(c3cccc(F)c3)CC2)c(Cl)cc1F (stereo not given) 1.85 µM

outcome, inactive:
Cc1[nH]cnc1C[C@H]1CCc2c(C)c3ccccc3n2C1=O
